From PubChem BioAssay (NCATS) come the findings set out here.

Records with an inconclusive call do not appear. Values without a mark were called inactive. Activity calls are given as the source filed them. The call rests on the fitted dose curve; in most records, active means well fitted cell-killing curve with a large enough effect; inconclusive means small, poorly fitted or top-dose-only effect, or effect the other way; inactive means flat fitted curve, though single readings scatter.
On the % scale 0 is the no-effect control and ±100 the full control effect.

For the assay, the system named is CAOV3. In words: Primary qHTS to identify gynecologic anti-cancer compounds using libraries of approved drugs and bioactive compounds (AID 1345084). Further: nearly all actives have a fitted effect of over 55% in size. Particulars: Gynecologic cancer cell panel viability, ATPlite luminescence, 48 h; series mostly up to 57.5 µM; activity change, negative = cytotoxicity: at the top concentration. The method in brief: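 Cell viability after 48 h drug treatment, ATPlite luminescence readout; five doses.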
Turning to `O=C(O)c1cc(-c2ccccc2)nc2ccccc12`, the Potency entry was “inactive”. Still for that read-out and setting: the entry for `OC[C@@H](O)[C@H](O)[C@H](O)[C@@H](O)CO` is “inactive”. For the molecule `O=C(NC1CCOCC1)c1ccc(-c2cc(-c3cn[nH]c3-c3ccccn3)ccn2)cc1`, the “activity change, negative = cytotoxicity” value was 6.46%. With `CCN1CCC[C@H]1CNC(=O)c1cc(S(N)(=O)=O)ccc1OC`, the Potency entry is “inactive”. Regarding `COc1ccc(C2CC(c3ccccc3)=NN2c2ccc(S(N)(=O)=O)cc2)cc1` (configuration not stated), the “activity change, negative = cytotoxicity” value was -2.48%. As to `Clc1ccc(Cn2c(CN3CCCC3)nc3ccccc32)cc1`, the Potency entry was “inactive”. In the case of `O=C(O)Cc1cccc2ccccc12`, the “activity change, negative = cytotoxicity” value is 1.81%. Regarding `C[C@@H](O)[C@H]1C(=O)N2C(C(=O)O)=C(S[C@@H]3CN[C@H](C(=O)N(C)C)C3)[C@H](C)[C@H]12`, the Potency entry is “inactive”.

On to `CC(=O)Oc1cc2c(s1)CCN(C(C(=O)C1CC1)c1ccccc1F)C2` (configuration not stated), for which the “activity change, negative = cytotoxicity” value is -1.23%.

`CC(=O)CCCCn1c(=O)c2c(ncn2C)n(C)c1=O`: the Potency entry is “inactive”. For `O=C(CCN1CCN(C(=O)OCc2cc(Cl)cc(Cl)c2)CC1)c1ccc2[nH]c(=O)oc2c1`, the “activity change, negative = cytotoxicity” value is -8.86%. As to `O=C(O)CCc1nc(-c2ccccc2)c(-c2ccccc2)o1`, the Potency result is “inactive”. In the case of `CNC(=O)c1ccc2cc(C3(O)CCn4cncc43)ccc2c1` (configuration not stated), the “activity change, negative = cytotoxicity” value is 21.4%.

Take `COc1ccccc1N1CCN(CCCNc2cc(=O)n(C)c(=O)n2C)CC1`: the Potency result is “inactive”. Regarding `CS(=O)c1ccc(-c2nc(-c3ccc(F)cc3)c(-c3ccncc3)[nH]2)cc1` (configuration not stated), the “activity change, negative = cytotoxicity” value was 30.8%.

With `CC(C)C(=O)Oc1ccc(CO)cc1[C@H](CCN(C(C)C)C(C)C)c1ccccc1`, the “activity change, negative = cytotoxicity” value is 10.9%. On the same count and under the same terms, for `CC[C@]1(O)C[C@@H]2CN(CCc3c([nH]c4ccccc34)[C@@](C(=O)OC)(c3cc4c(cc3OC)N(C)[C@H]3[C@@](O)(C(=O)OC)[C@H](OC(C)=O)[C@]5(CC)C=CCN6CC[C@]43[C@@H]65)C2)C1` the value was -38.6%.
